Experimental data: PubChem BioAssay AID1159580 (chemical genetic matrix, 2015)
Several values for one entry are separate records, joined by “and”; a condition that tells them apart may be missing. Equal entries are not always repeated. Screen size: about 5,500 compounds; about 2,000 (36%) were called active. About 18% were inconclusive and are not listed. Cut-off read from the data, not from the text of the source: active = normalized growth mostly below about 0.91 (no sharp cut-off); inconclusive = no clear call, values can overlap the other calls; inactive = mostly above about 0.92. The list shows a part of the results.

Test: chemical genetic growth profiling, strain panel (AID 1159580);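 note: tested at 20 µM; growth read once vehicle control cultures reached saturation at 30 °C; 1 = growth at the plate median or of vehicle wells; lower values mean less growth of the strain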
Conditions: S. cerevisiae deletion strains, growth OD

Measured: normalized growth

C=NC(C(=O)NC1C(=O)N2C1SC(C)(C)C2C(=O)O)c1ccccc1 (configuration not stated)
inactive: locus YAL013W, strain DEP1, active compounds read low 1.01 | locus YAL021C, strain ccr4, active compounds read low 0.991 | locus YAL026C, strain drs2, active compounds read low 0.994 | locus YAL030W, strain snc1, active compounds read low 1 | locus YBL061C, strain skt5, active compounds read low 1.02 | locus YBR009C, strain hhf1, active compounds read low 0.994 | locus YBR021W, strain FUR4, active compounds read low 0.999 | locus YBR023C, strain chs3, active compounds read low 0.995 | locus YBR171W, strain sec66, active compounds read low 1.02 | locus YBR229C, strain ROT2, active compounds read low 1 | locus YBR231C, strain swc5, active compounds read low 1.02 | locus YBR279W, strain paf1, active compounds read low 1 | locus YCL011C, strain gbp2, active compounds read low 0.989 | locus YCL016C, strain dcc1, active compounds read low 0.986 | locus YCL029C, strain bik1, active compounds read low 1.02 | locus YCL061C, strain MRC1, active compounds read low 0.991 | locus YCL069W, strain vba3, active compounds read low 1.01 | locus YCR088W, strain abp1, active compounds read low 1 | locus YDL005C, strain med2, active compounds read low 0.998 | locus YDL035C, strain GPR1, active compounds read low 1.01 | locus YDL040C, strain nat1, active compounds read low 1.01 | locus YDL074C, strain BRE1, active compounds read low 0.986 | locus YDL101C, strain DUN1, active compounds read low 1.01 | locus YDL134C, strain PPH21, active compounds read low 1.01 | locus YDL185W, strain tfp1, active compounds read low 1.01 | locus YDL192W, strain arf1, active compounds read low 1.01 | locus YDR001C, strain nth1, active compounds read low 0.989 | locus YDR069C, strain doa4, active compounds read low 1.03 | locus YDR101C, strain arx1, active compounds read low 1 | locus YDR137W, strain rgp1, active compounds read low 1.01 | locus YDR150W, strain NUM1, active compounds read low 1.01 | locus YDR159W, strain sac3, active compounds read low 1.07 | locus YDR162C, strain NBP2, active compounds read low 1.03 | locus YDR195W, strain ref2 1 | locus YDR297W, strain sur2, active compounds read low 1.03 | locus YDR318W, strain mcm21, active compounds read low 1.02 | locus YDR334W, strain swr1, active compounds read low 1 | locus YDR335W, strain msn5, active compounds read low 0.983 | locus YDR388W, active compounds read low 1 | locus YDR392W, strain spt3, active compounds read low 0.867 | locus YDR502C, strain sam2, active compounds read low 1.02 | locus YEL003W, strain gim4, active compounds read low 1 | locus YEL037C, strain rad23, active compounds read low 0.994 | locus YEL061C, strain CIN8 (second series), active compounds read low 0.995 | locus YEL061C, strain CIN8, active compounds read low 1 | locus YER015W, strain faa2, active compounds read low 0.978 | locus YER016W, strain bim1, active compounds read low 1.01 | locus YER110C, active compounds read low 1.01 | locus YER111C, strain swi4, active compounds read low 1 | locus YER155C, strain BEM2 (second series), active compounds read low 1.03 | locus YER155C, strain BEM2, active compounds read low 1 | locus YER167W, strain BCK2, active compounds read low 1.02 | locus YFR010W, strain ubp6, active compounds read low 0.993 | locus YGL078C, strain dbp3, active compounds read low 1 | locus YGL086W, strain mad1, active compounds read low 1.02 | locus YGL167C, strain pmr1, active compounds read low 0.992 | locus YGL173C, strain kem1, active compounds read low 1.01 | locus YGL227W, strain vid30, active compounds read low 0.996 | locus YGL240W, strain doc1, active compounds read low 1.04 | locus YGL248W, strain PDE1, active compounds read low 1.02 | locus YGL253W, strain hxk2, active compounds read low 1.01 | locus YGR078C, strain PAC10, active compounds read low 1.01 | locus YGR135W, strain pre9, active compounds read low 1.01 | locus YGR229C, strain SMI1, active compounds read low 0.977 | locus YGR252W, strain gcn5, active compounds read low 1.07 | locus YHR013C, strain ard1, active compounds read low 0.973 | locus YHR027C, strain rpn1, active compounds read low 0.992 | locus YHR030C, strain SLT2, active compounds read low 1.01 and 1 | locus YHR079C, strain IRE1 (second series), active compounds read low 1.01 | locus YHR079C, strain IRE1, active compounds read low 1 | locus YHR094C, strain hxt1, active compounds read low 1.01 | locus YHR129C, strain ARP1, active compounds read low 1.01 | locus YHR142W, strain chs7, active compounds read low 0.994 | locus YHR200W, strain rpn10, active compounds read low 1.03 | locus YIL066C, strain RNR3, active compounds read low 1.01 | locus YIL073C, strain SPO22, active compounds read low 1.07 | locus YIL125W, strain kgd1, active compounds read low 1.01 | locus YIR030C, strain dcg1, active compounds read low 1.02 | locus YJL092W, strain hpr5, active compounds read low 0.994 | locus YJL095W, strain BCK1 (second series), active compounds read low 1 | locus YJL095W, strain BCK1, active compounds read low 1.01 and 0.995 | locus YJL115W, strain asf1, active compounds read low 0.973 | locus YJL129C, strain trk1, active compounds read low 0.991 | locus YJL134W, strain LCB3, active compounds read low 1.01 | locus YJL154C, strain vps35, active compounds read low 1 | locus YJL164C, strain tpk1, active compounds read low 0.977 | locus YJL166W, strain qcr8, active compounds read low 1.02 | locus YJL168C, strain set2, active compounds read low 1.01 | locus YJL187C, strain SWE1 (second series), active compounds read low 1.01 | locus YJL187C, strain SWE1, active compounds read low 1.02 | locus YJR043C, strain POL32, active compounds read low 0.992 | locus YJR066W, strain TOR1, active compounds read low 0.988
